According to PubChem BioAssay AID1159580 (chemical genetic matrix, 2015):
About 2,000 (36%) of roughly 5,500 compounds were called active. Not shown: some 18% with an inconclusive outcome. Cut-off read from the data, not from the text of the source: active = normalized growth mostly below about 0.91 (no sharp cut-off); inconclusive = no clear call, values can overlap the other calls; inactive = mostly above about 0.92. The list shows a part of the results.

Assay: chemical genetic growth profiling, strain panel (AID 1159580);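 note: tested at 20 µM; growth read once vehicle control cultures reached saturation at 30 °C; 1 = growth at the plate median or of vehicle wells; lower values mean less growth of the strain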
Conditions: growth OD

Q: With `CC1(C)C=Cc2cc3ccc(=O)oc3cc2O1` as the compound, how does the normalized growth (S. cerevisiae deletion strains, locus YJR066W, strain TOR1, hits give low values) read?
A: 0.793 (active)

Q: What about the normalized growth (S. cerevisiae deletion strains, locus YJR075W, strain HOC1, hits give low values) of the same compound?
A: 0.941 (inactive)

Q: And the normalized growth (S. cerevisiae deletion strains, locus YKL009W, strain mrt4, hits give low values)?
A: 0.921 (inactive)

Q: What about the normalized growth (S. cerevisiae deletion strains, locus YKL068W, hits give low values) of the same compound?
A: 0.966 (inactive)

Q: What about the normalized growth (S. cerevisiae deletion strains, locus YKL085W, strain MDH1 (second series), hits give low values) of the same compound?
A: 0.973 (inactive)

Q: And the normalized growth (S. cerevisiae deletion strains, locus YKL085W, strain MDH1, hits give low values)?
A: 0.973 (inactive)

Q: And the normalized growth (S. cerevisiae deletion strains, locus YKL160W, strain elf1, hits give low values)?
A: 0.909 (inactive)

Q: And the normalized growth (S. cerevisiae deletion strains, locus YKR001C, strain vps1, hits give low values)?
A: 0.907 (inactive)

Q: And the normalized growth (S. cerevisiae deletion strains, locus YKR026C, strain gcn3, hits give low values)?
A: 0.942 (inactive)

Q: And the normalized growth (S. cerevisiae deletion strains, locus YKR091W, strain srl3, hits give low values)?
A: 0.924 (active)

Q: And the normalized growth (S. cerevisiae deletion strains, locus YLL001W, strain dnm1, hits give low values)?
A: 0.876 (active)

Q: And the normalized growth (S. cerevisiae deletion strains, locus YLL026W, hits give low values)?
A: 0.934 (inactive)

Q: And the normalized growth (S. cerevisiae deletion strains, locus YLL041C, strain sdh2, hits give low values)?
A: 0.937 (inactive)

Q: And the normalized growth (S. cerevisiae deletion strains, locus YLR027C, strain aat2, hits give low values)?
A: 0.942 (inactive)

Q: And the normalized growth (S. cerevisiae deletion strains, locus YLR039C, strain RIC1, hits give low values)?
A: 0.91 (inactive)

Q: What about the normalized growth (S. cerevisiae deletion strains, locus YLR058C, strain SHM2, hits give low values) of the same compound?
A: 0.965 (inactive)

Q: What about the normalized growth (S. cerevisiae deletion strains, locus YLR102C, strain apc9, hits give low values) of the same compound?
A: 0.969 (inactive)

Q: And the normalized growth (S. cerevisiae deletion strains, locus YLR113W, strain HOG1, hits give low values)?
A: 0.729 (active)

Q: And the normalized growth (S. cerevisiae deletion strains, locus YLR221C, strain rsa3, hits give low values)?
A: 0.93 (inactive)

Q: What about the normalized growth (S. cerevisiae deletion strains, locus YLR258W, strain gsy2, hits give low values) of the same compound?
A: 0.895 (active)

Q: And the normalized growth (S. cerevisiae deletion strains, locus YLR262C, strain YPT6 (second series), hits give low values)?
A: 0.815 (active)

Q: And the normalized growth (S. cerevisiae deletion strains, locus YLR268W, strain sec22, hits give low values)?
A: 0.985 (inactive)

Q: And the normalized growth (S. cerevisiae deletion strains, locus YLR320W, strain mms22, hits give low values)?
A: 0.891 (inactive)

Q: What about the normalized growth (S. cerevisiae deletion strains, locus YLR330W, strain CHS5, hits give low values) of the same compound?
A: 0.984 (inactive)

Q: And the normalized growth (S. cerevisiae deletion strains, locus YLR342W, strain FKS1 (second series), hits give low values)?
A: 0.87 (inactive)

Q: What about the normalized growth (S. cerevisiae deletion strains, locus YLR342W, strain FKS1, hits give low values) of the same compound?
A: 0.909 (active)

Q: And the normalized growth (S. cerevisiae deletion strains, locus YLR357W, strain rsc2, hits give low values)?
A: 0.979 (inactive)

Q: What about the normalized growth (S. cerevisiae deletion strains, locus YLR370C, strain arc18, hits give low values) of the same compound?
A: 0.873 (active)

Q: What about the normalized growth (S. cerevisiae deletion strains, locus YLR371W, strain rom2, hits give low values) of the same compound?
A: 0.906 (active)

Q: And the normalized growth (S. cerevisiae deletion strains, locus YLR384C, strain iki3, hits give low values)?
A: 0.948 (inactive)

Q: What about the normalized growth (S. cerevisiae deletion strains, locus YLR418C, strain cdc73, hits give low values) of the same compound?
A: 0.851 (inactive)

Q: What about the normalized growth (S. cerevisiae deletion strains, locus YML016C, strain PPZ1, hits give low values) of the same compound?
A: 0.986 (inactive)

Q: And the normalized growth (S. cerevisiae deletion strains, locus YML032C, strain rad52, hits give low values)?
A: 0.923 (inactive)

Q: And the normalized growth (S. cerevisiae deletion strains, locus YML120C, strain ndi1, hits give low values)?
A: 0.85 (active)

Q: And the normalized growth (S. cerevisiae deletion strains, locus YML124C, strain tub3, hits give low values)?
A: 0.96 (inactive)

Q: What about the normalized growth (S. cerevisiae deletion strains, locus YMR058W, strain fet3, hits give low values) of the same compound?
A: 0.925 (inactive)

Q: And the normalized growth (S. cerevisiae deletion strains, locus YMR078C, strain ctf18, hits give low values)?
A: 0.95 (inactive)

Q: And the normalized growth (S. cerevisiae deletion strains, locus YMR125W, strain sto1, hits give low values)?
A: 0.999 (inactive)

Q: And the normalized growth (S. cerevisiae deletion strains, locus YMR129W, hits give low values)?
A: 0.923 (active)

Q: What about the normalized growth (S. cerevisiae deletion strains, locus YMR205C, strain PFK2, hits give low values) of the same compound?
A: 0.923 (inactive)

Q: And the normalized growth (S. cerevisiae deletion strains, locus YMR223W, strain ubp8, hits give low values)?
A: 0.908 (inactive)

Q: And the normalized growth (S. cerevisiae deletion strains, locus YMR231W, strain pep5, hits give low values)?
A: 0.976 (inactive)

Q: What about the normalized growth (S. cerevisiae deletion strains, locus YMR263W, strain SAP30, hits give low values) of the same compound?
A: 0.977 (inactive)

Q: And the normalized growth (S. cerevisiae deletion strains, locus YMR307W, strain GAS1, hits give low values)?
A: 1.06 (inactive)

Q: What about the normalized growth (S. cerevisiae deletion strains, locus YNL067W, strain RPL9B, hits give low values) of the same compound?
A: 0.957 (inactive)

Q: And the normalized growth (S. cerevisiae deletion strains, locus YNL071W, strain lat1, hits give low values)?
A: 0.863 (active)

Q: And the normalized growth (S. cerevisiae deletion strains, locus YNL128W, strain TEP1, hits give low values)?
A: 1 (inactive)

Q: What about the normalized growth (S. cerevisiae deletion strains, locus YNL183C, strain NPR1, hits give low values) of the same compound?
A: 0.843 (inactive)

Q: What about the normalized growth (S. cerevisiae deletion strains, locus YNL209W, strain ssb2, hits give low values) of the same compound?
A: 0.923 (active)

Q: What about the normalized growth (S. cerevisiae deletion strains, locus YNL233W, strain BNI4, hits give low values) of the same compound?
A: 0.941 (inactive)

Q: What about the normalized growth (S. cerevisiae deletion strains, locus YNL248C, strain rpa49, hits give low values) of the same compound?
A: 0.916 (inactive)

Q: What about the normalized growth (S. cerevisiae deletion strains, locus YNL250W, strain rad50, hits give low values) of the same compound?
A: 0.965 (inactive)

Q: What about the normalized growth (S. cerevisiae deletion strains, locus YNL271C, strain bni1, hits give low values) of the same compound?
A: 0.958 (inactive)

Q: What about the normalized growth (S. cerevisiae deletion strains, locus YNL298W, strain CLA4, hits give low values) of the same compound?
A: 0.97 (inactive)

Q: And the normalized growth (S. cerevisiae deletion strains, locus YNL307C, strain MCK1, hits give low values)?
A: 0.943 (inactive)

Q: And the normalized growth (S. cerevisiae deletion strains, locus YNL322C, strain KRE1 (second series), hits give low values)?
A: 0.917 (inactive)

Q: And the normalized growth (S. cerevisiae deletion strains, locus YNR049C, strain mso1, hits give low values)?
A: 0.925 (inactive)

Q: What about the normalized growth (S. cerevisiae deletion strains, locus YNR052C, strain pop2, hits give low values) of the same compound?
A: 0.971 (inactive)

Q: What about the normalized growth (S. cerevisiae deletion strains, locus YOL006C, strain TOP1, hits give low values) of the same compound?
A: 0.75 (inactive)

Q: What about the normalized growth (S. cerevisiae deletion strains, locus YOL012C, strain htz1) of the same compound?
A: 0.855 (inactive)

Q: What about the normalized growth (S. cerevisiae deletion strains, locus YOL147C, strain pex11, hits give low values) of the same compound?
A: 0.964 (inactive)

Q: And the normalized growth (S. cerevisiae deletion strains, locus YOR001W, strain rrp6, hits give low values)?
A: 0.895 (inactive)

Q: And the normalized growth (S. cerevisiae deletion strains, locus YOR061W, strain CKA2, hits give low values)?
A: 1 (inactive)

Q: And the normalized growth (S. cerevisiae deletion strains, locus YOR069W, strain VPS5, hits give low values)?
A: 0.99 (inactive)

Q: And the normalized growth (S. cerevisiae deletion strains, locus YOR070C, strain gyp1, hits give low values)?
A: 0.981 (inactive)

Q: What about the normalized growth (S. cerevisiae deletion strains, locus YOR080W, strain dia2, hits give low values) of the same compound?
A: 0.964 (inactive)

Q: What about the normalized growth (S. cerevisiae deletion strains, locus YOR083W, strain WHI5, hits give low values) of the same compound?
A: 0.844 (active)

Q: What about the normalized growth (S. cerevisiae deletion strains, locus YOR106W, strain vam3, hits give low values) of the same compound?
A: 0.821 (active)

Q: And the normalized growth (S. cerevisiae deletion strains, locus YOR136W, strain idh2, hits give low values)?
A: 0.968 (inactive)

Q: And the normalized growth (S. cerevisiae deletion strains, locus YOR144C, strain elg1, hits give low values)?
A: 0.972 (inactive)

Q: What about the normalized growth (S. cerevisiae deletion strains, locus YOR184W, strain ser1, hits give low values) of the same compound?
A: 0.892 (inactive)

Q: And the normalized growth (S. cerevisiae deletion strains, locus YOR231W, strain MKK1, hits give low values)?
A: 0.857 (active)

Q: And the normalized growth (S. cerevisiae deletion strains, locus YOR265W, strain rbl2, hits give low values)?
A: 0.935 (inactive)

Q: What about the normalized growth (S. cerevisiae deletion strains, locus YOR270C, strain vph1, hits give low values) of the same compound?
A: 0.731 (active)

Q: What about the normalized growth (S. cerevisiae deletion strains, locus YOR290C, strain snf2, hits give low values) of the same compound?
A: 0.783 (active)

Q: And the normalized growth (S. cerevisiae deletion strains, locus YOR316C, strain cot1, hits give low values)?
A: 0.978 (inactive)

Q: What about the normalized growth (S. cerevisiae deletion strains, locus YPL051W, strain arl3, hits give low values) of the same compound?
A: 0.906 (active)

Q: And the normalized growth (S. cerevisiae deletion strains, locus YPL055C, strain LGE1, hits give low values)?
A: 0.951 (inactive)

Q: What about the normalized growth (S. cerevisiae deletion strains, locus YPL078C, strain atp4, hits give low values) of the same compound?
A: 0.82 (active)

Q: What about the normalized growth (S. cerevisiae deletion strains, locus YPL106C, strain sse1, hits give low values) of the same compound?
A: 0.843 (active)

Q: What about the normalized growth (S. cerevisiae deletion strains, locus YPL240C, strain hsp82, hits give low values) of the same compound?
A: 0.936 (inactive)

Q: What about the normalized growth (S. cerevisiae deletion strains, locus YPL256C, strain CLN2, hits give low values) of the same compound?
A: 0.776 (active)

Q: What about the normalized growth (S. cerevisiae deletion strains, locus YPR119W, strain clb2, hits give low values) of the same compound?
A: 0.953 (inactive)

Q: And the normalized growth (S. cerevisiae deletion strains, locus YPR141C, strain kar3, hits give low values)?
A: 0.957 (inactive)

Q: And the normalized growth (S. cerevisiae deletion strains, locus YPR163C, strain tif3, hits give low values)?
A: 0.983 (inactive)

Q: And the normalized growth (S. cerevisiae deletion strains, locus YPR167C, strain met16, hits give low values)?
A: 0.948 (inactive)

Q: And the normalized growth (S. cerevisiae deletion strains, strain wtn01, hits give low values)?
A: 0.927 (inactive)

Q: And the normalized growth (S. cerevisiae strains, strain wild type, hits give low values)?
A: 0.974 (inactive)
